How the values were obtained:
Test in all cases: DAPPL (digital affinity profiling via proximity ligation, sequencing); 10 mM Tris-HCl pH 7.5, 50 mM NaCl, 1 mM DTT, 4% glycerol, room temperature, 30 min; GST-TFs on glutathione beads, 16-mer random dsDNA library, 0.1% formaldehyde crosslink after washing; high values mean tight binding
FLI1 = biological target: T1, FLI1 (Homo sapiens, UniProt Q01543 1-452); conditions: protein: recombinant; tags: N-terminal GST; dsDNA, one strand shown
T1 sequence: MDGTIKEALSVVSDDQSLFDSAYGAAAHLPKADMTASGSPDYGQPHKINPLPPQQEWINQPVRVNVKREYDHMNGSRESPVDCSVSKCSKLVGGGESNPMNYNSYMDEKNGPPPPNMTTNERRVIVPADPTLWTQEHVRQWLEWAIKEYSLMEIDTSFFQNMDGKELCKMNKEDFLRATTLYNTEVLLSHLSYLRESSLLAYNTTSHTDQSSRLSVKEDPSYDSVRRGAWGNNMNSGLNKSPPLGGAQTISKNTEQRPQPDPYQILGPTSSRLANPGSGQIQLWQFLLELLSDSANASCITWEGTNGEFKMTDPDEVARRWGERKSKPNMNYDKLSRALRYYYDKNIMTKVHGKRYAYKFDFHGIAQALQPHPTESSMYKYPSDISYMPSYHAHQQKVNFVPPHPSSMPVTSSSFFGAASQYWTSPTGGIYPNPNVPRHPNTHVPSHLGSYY
In short: (§1)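 GST fusions of human transcription factors were expressed in yeast and captured with glutathione beads. Once given DNA barcodes and pooled alongside a tag-only sample, they were incubated for 30 min at room temperature with 200 nmole of a random double-stranded 16-mer DNA library in Tris/NaCl/DTT/glycerol buffer, then washed, crosslinked (0.1% formaldehyde), proximity-ligated, PCR-amplified and sequenced on an Illumina NextSeq500. The binding signal of each hexamer is its read frequency for a factor divided by its frequency for the tag-only sample.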

ELK1 = biological target: T2, ELK1 (Homo sapiens, UniProt P19419 1-428); conditions: protein: recombinant; tags: N-terminal GST; dsDNA, one strand shown
T2 sequence: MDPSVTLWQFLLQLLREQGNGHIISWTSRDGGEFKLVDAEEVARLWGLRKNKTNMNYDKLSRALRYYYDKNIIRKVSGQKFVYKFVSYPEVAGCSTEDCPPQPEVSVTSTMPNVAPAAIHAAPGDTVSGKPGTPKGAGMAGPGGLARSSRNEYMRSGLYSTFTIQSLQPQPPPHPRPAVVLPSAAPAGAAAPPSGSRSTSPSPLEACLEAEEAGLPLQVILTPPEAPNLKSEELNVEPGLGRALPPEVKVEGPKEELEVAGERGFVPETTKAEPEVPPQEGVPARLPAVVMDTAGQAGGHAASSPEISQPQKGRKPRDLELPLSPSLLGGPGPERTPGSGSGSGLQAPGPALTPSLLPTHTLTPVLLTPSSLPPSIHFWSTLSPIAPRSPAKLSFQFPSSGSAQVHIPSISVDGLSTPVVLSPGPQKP
In short: as §1

GABPA = biological target: T3, GABPA (Homo sapiens, UniProt Q06546 1-454); conditions: protein: recombinant; tags: N-terminal GST; dsDNA, one strand shown
T3 sequence: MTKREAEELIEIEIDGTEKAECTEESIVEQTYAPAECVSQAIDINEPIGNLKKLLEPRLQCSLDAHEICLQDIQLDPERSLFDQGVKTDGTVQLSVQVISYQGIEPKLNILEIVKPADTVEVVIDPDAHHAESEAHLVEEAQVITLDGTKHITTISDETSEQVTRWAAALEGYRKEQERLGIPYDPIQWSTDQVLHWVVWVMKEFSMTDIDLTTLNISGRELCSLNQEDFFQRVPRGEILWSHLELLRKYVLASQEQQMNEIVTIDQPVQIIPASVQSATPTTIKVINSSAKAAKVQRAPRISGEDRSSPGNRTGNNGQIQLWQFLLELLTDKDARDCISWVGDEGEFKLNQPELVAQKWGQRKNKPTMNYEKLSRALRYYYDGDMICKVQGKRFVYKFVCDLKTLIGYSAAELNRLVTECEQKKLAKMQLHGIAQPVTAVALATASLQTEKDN
In short: as §1

ERG = biological target: T4, ERG (Homo sapiens, UniProt P11308 1-479); conditions: protein: recombinant; tags: N-terminal GST; dsDNA, one strand shown
T4 sequence: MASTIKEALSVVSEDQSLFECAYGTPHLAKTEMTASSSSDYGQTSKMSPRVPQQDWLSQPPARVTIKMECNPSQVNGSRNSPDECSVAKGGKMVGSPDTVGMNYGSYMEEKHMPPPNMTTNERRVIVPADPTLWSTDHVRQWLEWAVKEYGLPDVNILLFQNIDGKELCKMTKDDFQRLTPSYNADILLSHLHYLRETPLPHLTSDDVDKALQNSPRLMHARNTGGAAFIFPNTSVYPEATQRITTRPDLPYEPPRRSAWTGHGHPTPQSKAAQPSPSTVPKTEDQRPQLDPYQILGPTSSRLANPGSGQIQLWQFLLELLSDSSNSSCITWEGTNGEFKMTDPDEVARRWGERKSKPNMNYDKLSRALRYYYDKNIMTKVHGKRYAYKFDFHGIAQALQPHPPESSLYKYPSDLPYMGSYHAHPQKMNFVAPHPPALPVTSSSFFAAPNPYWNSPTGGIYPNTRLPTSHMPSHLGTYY
In short: as §1

ELF1 = ELF1 (Homo sapiens, UniProt P32519 1-619); conditions: protein: recombinant; tags: N-terminal GST; dsDNA, one strand shown
In short: as §1

EHF = biological target: T5, EHF (Homo sapiens, UniProt Q9NZC4 1-300); conditions: protein: recombinant; tags: N-terminal GST; dsDNA, one strand shown
T5 sequence: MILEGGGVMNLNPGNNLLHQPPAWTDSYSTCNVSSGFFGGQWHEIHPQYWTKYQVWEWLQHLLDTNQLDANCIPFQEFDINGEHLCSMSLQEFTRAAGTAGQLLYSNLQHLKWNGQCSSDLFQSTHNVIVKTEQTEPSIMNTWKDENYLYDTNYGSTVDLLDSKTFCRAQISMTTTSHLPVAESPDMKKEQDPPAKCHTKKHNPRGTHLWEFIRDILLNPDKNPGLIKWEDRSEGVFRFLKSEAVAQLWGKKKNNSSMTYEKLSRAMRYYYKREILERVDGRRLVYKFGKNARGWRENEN
In short: as §1

SPI1 = SPI1 (Homo sapiens, UniProt P17947 1-270); conditions: protein: recombinant; tags: N-terminal GST; dsDNA, one strand shown
In short: as §1

SPIB = SPIB (Homo sapiens, UniProt Q01892 1-262); conditions: protein: recombinant; tags: N-terminal GST; dsDNA, one strand shown
In short: as §1

ELK3 = biological target: T6, ELK3 (Homo sapiens, UniProt P41970 1-407); conditions: protein: recombinant; tags: N-terminal GST; dsDNA, one strand shown
T6 sequence: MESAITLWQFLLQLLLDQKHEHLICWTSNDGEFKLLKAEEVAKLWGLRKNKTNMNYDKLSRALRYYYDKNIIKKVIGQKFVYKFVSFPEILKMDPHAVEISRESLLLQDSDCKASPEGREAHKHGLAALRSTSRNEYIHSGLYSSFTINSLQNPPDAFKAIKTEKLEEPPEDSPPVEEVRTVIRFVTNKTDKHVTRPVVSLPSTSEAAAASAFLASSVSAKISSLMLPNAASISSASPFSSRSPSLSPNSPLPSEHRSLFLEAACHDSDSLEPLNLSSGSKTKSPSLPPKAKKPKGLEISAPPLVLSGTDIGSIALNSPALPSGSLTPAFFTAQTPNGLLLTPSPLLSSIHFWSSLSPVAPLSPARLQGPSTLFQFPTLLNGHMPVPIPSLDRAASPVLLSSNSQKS
In short: as §1

FEV = biological target: T7, FEV (Homo sapiens, UniProt Q99581 1-238); conditions: protein: recombinant; tags: N-terminal GST; dsDNA, one strand shown
T7 sequence: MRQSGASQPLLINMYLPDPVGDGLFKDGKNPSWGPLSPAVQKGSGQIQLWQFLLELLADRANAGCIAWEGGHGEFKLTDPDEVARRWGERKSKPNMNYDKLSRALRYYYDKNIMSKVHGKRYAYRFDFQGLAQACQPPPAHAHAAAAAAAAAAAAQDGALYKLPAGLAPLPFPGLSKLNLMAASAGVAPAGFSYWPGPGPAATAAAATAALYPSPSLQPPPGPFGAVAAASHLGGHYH
In short: as §1

ETV5 = ETV5 (Homo sapiens, UniProt P41161 1-510); conditions: protein: recombinant; tags: N-terminal GST; dsDNA, one strand shown
In short: as §1

HSF1 = HSF1 (Homo sapiens, UniProt Q00613 1-529); conditions: protein: recombinant; tags: N-terminal GST; chain copies: 3; dsDNA, one strand shown
In short: as §1

SPIC = biological target: T8, SPIC (Homo sapiens, UniProt Q8N5J4 1-248); conditions: protein: recombinant; tags: N-terminal GST; dsDNA, one strand shown
T8 sequence: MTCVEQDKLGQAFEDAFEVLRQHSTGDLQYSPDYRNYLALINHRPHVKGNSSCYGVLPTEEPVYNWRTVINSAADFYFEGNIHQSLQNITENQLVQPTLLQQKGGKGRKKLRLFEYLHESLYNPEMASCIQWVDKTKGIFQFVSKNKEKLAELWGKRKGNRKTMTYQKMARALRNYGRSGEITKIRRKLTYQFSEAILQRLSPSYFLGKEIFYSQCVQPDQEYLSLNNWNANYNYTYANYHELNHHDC
In short: as §1

ELF4 = ELF4 (Homo sapiens, UniProt Q99607 1-663); conditions: protein: recombinant; tags: N-terminal GST; dsDNA, one strand shown
In short: as §1

ELK4 = biological target: T9, ELK4 (Homo sapiens, UniProt P28324-2 1-405); conditions: protein: recombinant; tags: N-terminal GST; dsDNA, one strand shown
T9 sequence: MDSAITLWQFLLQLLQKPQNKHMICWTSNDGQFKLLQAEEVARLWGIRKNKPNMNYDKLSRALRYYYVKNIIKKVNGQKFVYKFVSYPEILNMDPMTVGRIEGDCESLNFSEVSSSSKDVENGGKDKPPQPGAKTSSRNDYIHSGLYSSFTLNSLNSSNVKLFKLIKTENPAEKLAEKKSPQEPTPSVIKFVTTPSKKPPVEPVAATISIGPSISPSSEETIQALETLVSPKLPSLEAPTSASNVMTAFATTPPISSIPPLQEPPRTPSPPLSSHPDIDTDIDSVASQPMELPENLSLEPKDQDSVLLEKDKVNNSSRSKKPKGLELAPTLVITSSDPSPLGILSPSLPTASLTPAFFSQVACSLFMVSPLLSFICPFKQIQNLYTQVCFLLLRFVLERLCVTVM
In short: as §1

ETV2 = biological target: T10, ETV2 (Homo sapiens, UniProt O00321 1-342); conditions: protein: recombinant; tags: N-terminal GST; dsDNA, one strand shown
T10 sequence: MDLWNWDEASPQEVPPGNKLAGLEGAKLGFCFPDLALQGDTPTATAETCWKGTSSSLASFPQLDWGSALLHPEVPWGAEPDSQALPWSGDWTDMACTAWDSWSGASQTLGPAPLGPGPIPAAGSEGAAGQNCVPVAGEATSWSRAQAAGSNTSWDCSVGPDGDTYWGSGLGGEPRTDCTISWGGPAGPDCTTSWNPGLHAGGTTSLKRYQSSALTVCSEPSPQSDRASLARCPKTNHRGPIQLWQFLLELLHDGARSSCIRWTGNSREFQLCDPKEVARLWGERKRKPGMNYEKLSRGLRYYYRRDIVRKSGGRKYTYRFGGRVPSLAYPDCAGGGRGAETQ
In short: as §1

ELF3 = biological target: T11, ELF3 (Homo sapiens, UniProt P78545 1-371); conditions: protein: recombinant; tags: N-terminal GST; dsDNA, one strand shown
T11 sequence: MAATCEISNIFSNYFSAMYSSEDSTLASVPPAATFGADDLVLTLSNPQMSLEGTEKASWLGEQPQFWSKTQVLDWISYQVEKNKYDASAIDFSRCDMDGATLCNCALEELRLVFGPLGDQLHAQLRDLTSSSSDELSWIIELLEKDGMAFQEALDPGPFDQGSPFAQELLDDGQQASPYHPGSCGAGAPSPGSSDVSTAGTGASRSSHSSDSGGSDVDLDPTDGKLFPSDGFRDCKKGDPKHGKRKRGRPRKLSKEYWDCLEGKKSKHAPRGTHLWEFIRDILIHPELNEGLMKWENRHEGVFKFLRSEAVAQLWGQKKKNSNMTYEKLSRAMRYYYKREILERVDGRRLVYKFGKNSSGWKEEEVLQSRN
In short: as §1

CRX = CRX (Homo sapiens, UniProt O43186 1-299); conditions: protein: recombinant; tags: N-terminal GST; dsDNA, one strand shown
In short: as §1

ETV1 = ETV1 (Homo sapiens, UniProt P50549 1-477); conditions: protein: recombinant; tags: N-terminal GST; dsDNA, one strand shown
In short: as §1

Sequence of SPIB (Q01892 whole entry): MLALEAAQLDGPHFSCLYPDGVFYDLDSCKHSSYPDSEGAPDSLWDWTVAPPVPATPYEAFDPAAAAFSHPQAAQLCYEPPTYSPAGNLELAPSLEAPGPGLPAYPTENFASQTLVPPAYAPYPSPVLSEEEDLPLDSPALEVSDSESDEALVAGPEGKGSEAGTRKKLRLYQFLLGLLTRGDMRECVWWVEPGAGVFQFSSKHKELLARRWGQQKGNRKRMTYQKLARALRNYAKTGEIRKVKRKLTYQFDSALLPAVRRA
Sequence of CRX (O43186 whole entry): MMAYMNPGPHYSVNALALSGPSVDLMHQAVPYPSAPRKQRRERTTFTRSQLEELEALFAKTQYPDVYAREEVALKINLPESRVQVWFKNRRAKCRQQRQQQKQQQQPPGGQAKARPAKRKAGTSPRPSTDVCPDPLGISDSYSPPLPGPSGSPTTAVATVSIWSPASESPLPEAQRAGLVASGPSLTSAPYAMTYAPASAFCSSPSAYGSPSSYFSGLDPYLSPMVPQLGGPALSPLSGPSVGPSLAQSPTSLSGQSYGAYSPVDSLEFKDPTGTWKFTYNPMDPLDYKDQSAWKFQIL
Sequence of ELF4 (Q99607 whole entry): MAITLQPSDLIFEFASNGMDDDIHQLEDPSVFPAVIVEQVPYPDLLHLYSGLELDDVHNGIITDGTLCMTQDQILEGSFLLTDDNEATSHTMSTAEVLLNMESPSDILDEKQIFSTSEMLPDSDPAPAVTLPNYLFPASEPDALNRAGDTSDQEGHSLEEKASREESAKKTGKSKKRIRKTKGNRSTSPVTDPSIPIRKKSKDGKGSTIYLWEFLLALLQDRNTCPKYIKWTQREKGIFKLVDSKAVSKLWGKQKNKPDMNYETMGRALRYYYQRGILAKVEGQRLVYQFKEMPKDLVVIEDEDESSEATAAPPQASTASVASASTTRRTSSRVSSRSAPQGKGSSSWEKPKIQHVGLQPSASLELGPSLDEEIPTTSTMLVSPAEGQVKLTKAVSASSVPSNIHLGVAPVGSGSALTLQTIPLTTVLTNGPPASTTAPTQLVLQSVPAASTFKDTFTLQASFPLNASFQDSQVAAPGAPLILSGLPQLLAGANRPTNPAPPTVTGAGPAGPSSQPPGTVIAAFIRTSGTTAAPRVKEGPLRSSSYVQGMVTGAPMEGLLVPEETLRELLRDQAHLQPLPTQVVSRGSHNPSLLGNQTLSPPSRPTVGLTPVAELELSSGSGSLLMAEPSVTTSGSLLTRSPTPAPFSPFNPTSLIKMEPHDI
Sequence of HSF1 (Q00613 whole entry): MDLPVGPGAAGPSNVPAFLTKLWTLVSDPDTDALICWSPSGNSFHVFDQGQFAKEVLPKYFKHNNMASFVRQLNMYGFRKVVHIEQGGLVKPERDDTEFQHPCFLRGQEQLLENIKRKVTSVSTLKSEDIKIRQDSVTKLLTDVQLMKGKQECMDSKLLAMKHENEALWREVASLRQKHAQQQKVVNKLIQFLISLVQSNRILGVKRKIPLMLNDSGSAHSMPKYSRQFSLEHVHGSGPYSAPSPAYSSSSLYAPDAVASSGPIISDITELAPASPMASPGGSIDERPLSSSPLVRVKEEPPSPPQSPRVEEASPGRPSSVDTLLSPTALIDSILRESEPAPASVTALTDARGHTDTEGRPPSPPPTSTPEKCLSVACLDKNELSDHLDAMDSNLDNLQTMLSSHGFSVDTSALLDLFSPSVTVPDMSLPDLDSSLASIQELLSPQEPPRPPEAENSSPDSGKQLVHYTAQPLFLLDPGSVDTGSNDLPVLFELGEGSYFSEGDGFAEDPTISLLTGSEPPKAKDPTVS
Sequence of ETV5 (P41161 whole entry): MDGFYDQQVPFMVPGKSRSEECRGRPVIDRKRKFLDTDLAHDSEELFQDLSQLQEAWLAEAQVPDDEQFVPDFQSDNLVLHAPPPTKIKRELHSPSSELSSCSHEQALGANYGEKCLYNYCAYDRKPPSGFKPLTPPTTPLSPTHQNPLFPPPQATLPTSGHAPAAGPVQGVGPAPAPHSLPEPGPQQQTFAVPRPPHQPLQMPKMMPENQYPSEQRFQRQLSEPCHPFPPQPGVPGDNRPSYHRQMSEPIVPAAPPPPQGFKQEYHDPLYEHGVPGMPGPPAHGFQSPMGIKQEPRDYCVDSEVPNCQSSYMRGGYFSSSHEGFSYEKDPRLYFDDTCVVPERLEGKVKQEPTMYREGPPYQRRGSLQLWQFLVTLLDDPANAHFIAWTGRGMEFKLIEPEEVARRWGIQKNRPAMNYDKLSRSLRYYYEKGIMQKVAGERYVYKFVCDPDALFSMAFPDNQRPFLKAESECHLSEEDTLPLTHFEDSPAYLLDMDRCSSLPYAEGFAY
Sequence of ETV1 (P50549 whole entry): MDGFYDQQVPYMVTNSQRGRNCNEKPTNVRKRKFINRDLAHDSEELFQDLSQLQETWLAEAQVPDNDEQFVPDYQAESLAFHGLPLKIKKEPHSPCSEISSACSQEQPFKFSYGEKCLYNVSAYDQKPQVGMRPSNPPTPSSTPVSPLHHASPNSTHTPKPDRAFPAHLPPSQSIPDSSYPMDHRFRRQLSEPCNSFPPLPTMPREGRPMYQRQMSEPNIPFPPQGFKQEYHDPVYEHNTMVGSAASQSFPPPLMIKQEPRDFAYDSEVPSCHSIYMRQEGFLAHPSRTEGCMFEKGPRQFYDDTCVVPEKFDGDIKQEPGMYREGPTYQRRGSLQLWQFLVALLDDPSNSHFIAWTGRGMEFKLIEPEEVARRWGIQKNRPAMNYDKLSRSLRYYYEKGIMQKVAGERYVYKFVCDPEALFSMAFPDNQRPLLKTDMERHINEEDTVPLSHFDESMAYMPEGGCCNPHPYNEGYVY
Sequence of ELF1 (P32519 whole entry): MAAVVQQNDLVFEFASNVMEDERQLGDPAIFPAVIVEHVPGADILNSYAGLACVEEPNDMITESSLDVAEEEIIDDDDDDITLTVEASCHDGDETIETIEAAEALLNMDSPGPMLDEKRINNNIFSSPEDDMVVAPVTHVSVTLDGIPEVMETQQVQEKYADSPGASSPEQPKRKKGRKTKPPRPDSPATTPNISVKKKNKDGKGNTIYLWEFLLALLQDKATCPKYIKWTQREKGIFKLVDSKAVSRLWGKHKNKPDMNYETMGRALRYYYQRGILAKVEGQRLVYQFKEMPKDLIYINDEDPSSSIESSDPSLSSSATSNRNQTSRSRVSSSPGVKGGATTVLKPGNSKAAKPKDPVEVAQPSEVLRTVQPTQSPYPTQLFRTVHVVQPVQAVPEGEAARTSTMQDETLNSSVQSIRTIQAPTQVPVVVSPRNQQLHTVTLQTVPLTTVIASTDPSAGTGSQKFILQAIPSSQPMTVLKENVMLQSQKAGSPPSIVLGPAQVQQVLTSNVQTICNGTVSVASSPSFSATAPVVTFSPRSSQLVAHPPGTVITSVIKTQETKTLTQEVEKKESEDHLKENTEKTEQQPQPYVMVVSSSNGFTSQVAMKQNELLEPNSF

Sequence: TTTTGA
- binding signal (FLI1): 1.13 fold enrichment (6-mer frequency, TF over GST control)
- binding signal (ELK1): 1.18 fold enrichment (6-mer frequency, TF over GST control)
- binding signal (GABPA): 1.13 fold enrichment (6-mer frequency, TF over GST control)
- binding signal (ERG): 1.11 fold enrichment (6-mer frequency, TF over GST control)
- binding signal (ELF1): 1.17 fold enrichment (6-mer frequency, TF over GST control)
- binding signal (EHF): 1.17 fold enrichment (6-mer frequency, TF over GST control)
- binding signal (SPI1): 1.13 fold enrichment (6-mer frequency, TF over GST control)
- binding signal (SPIB): 1.04 fold enrichment (6-mer frequency, TF over GST control)
- binding signal (ELK3): 1.06 fold enrichment (6-mer frequency, TF over GST control)
- binding signal (FEV): 1 fold enrichment (6-mer frequency, TF over GST control)
- binding signal (ETV5): 1.19 fold enrichment (6-mer frequency, TF over GST control)
- binding signal (HSF1): 1.12 fold enrichment (6-mer frequency, TF over GST control)
- binding signal (SPIC): 1.21 fold enrichment (6-mer frequency, TF over GST control)
- binding signal (ELF4): 1.19 fold enrichment (6-mer frequency, TF over GST control)
- binding signal (ELK4): 1.22 fold enrichment (6-mer frequency, TF over GST control)
- binding signal (ETV2): 1.2 fold enrichment (6-mer frequency, TF over GST control)
- binding signal (ELF3): 1.25 fold enrichment (6-mer frequency, TF over GST control)
- binding signal (CRX): 1.17 fold enrichment (6-mer frequency, TF over GST control)
- binding signal (ETV1): 1.13 fold enrichment (6-mer frequency, TF over GST control)
